aSyn 5UTR act = Activators working through SNCA 5'UTR binding (MLPCN); activity score, % (tested at 7.5 µM), hits read low; alpha-synuclein 5'UTR reporter, activators screen; 300,000 compounds, 7.1% hits; in the data active = activity score below about -60%
Each line names hits and unclear results; the compound was inactive in the other large screens. A selection follows.

CCOC(=O)C1(Cc2ccccc2Cl)CCN(C(=O)CCn2ccnc2C)CC1	aSyn 5UTR act -81
CCC1=[N+](CC(=O)c2ccc(C)cc2)CCn2cccc21	aSyn 5UTR act -123
COc1ccc(Br)c(C(=O)Nc2nc3ccccc3[nH]2)c1	aSyn 5UTR act -87
Cc1cc(C)cc(NC(=O)CSc2nnc(-c3ccccc3C)o2)c1	aSyn 5UTR act -119
CS(=O)(=O)Nc1ccc(C(=O)NCCC2=CCCCC2)cc1	aSyn 5UTR act -109
Cc1cccc2c(C(=O)N3CCN(c4ccccc4)CC3)cc(-c3ccncc3)nc12	none
Cc1nc(C)c(C(=O)Nc2nc3c(C)cccc3s2)o1	aSyn 5UTR act -74
O=C(CSc1ncn[nH]1)Nc1nnc(-c2ccccc2)s1	aSyn 5UTR act -74
O=C(/C=C/c1cccs1)Nc1nccs1	aSyn 5UTR act -97.1
CC(=O)O[C@H]1C(=O)[C@@]2(C)[C@H]([C@H](OC(=O)c3ccccc3)[C@]3(O)C[C@H](OC(=O)[C@H](O)C(NC(=O)c4ccccc4)c4ccccc4)C(C)=C1C3(C)C)[C@]1(OC(C)=O)CO[C@@H]1C[C@@H]2O (some centres undefined)	none
COc1cccc(N=NC2C(=O)N(C(N)=S)N=C2C)c1 (centres undefined)	aSyn 5UTR act -95
O=C(Nc1ncc(Cc2cccc(Cl)c2)s1)C1CCCO1 (centres undefined)	aSyn 5UTR act -161
Cc1ccc(-c2nc(C#N)c(NCC3CCCO3)o2)cc1 (centres undefined)	aSyn 5UTR act -88
COc1ccc(-c2cc3ccc(OCC(N)=O)cc3oc2=O)cc1OC	aSyn 5UTR act -65
CCN(CC)c1ccc(/C=C/c2ccc3ccc(OC)cc3[n+]2CC)cc1	aSyn 5UTR act -87
CC(=O)c1ccc(N2CCN(C(=O)c3ccc(Cn4c(=S)[nH]c5ccc(N6CCOCC6)cc5c4=O)cc3)CC2)cc1	aSyn 5UTR act -71.7
C/C(=N\NC(=O)c1cccs1)c1cccnc1	aSyn 5UTR act -83
COc1ccc2cc3cc(C(=O)N4CC(C)CC(C)C4)oc3nc2c1 (centres undefined)	aSyn 5UTR act -124.7
CC1CCCCN1C(=O)COC(=O)c1n[nH]c2ccccc12 (centres undefined)	aSyn 5UTR act -73
COc1cc2oc(-c3ccc(O)cc3)cc(=O)c2c(O)c1OC	aSyn 5UTR act -73
O=C(c1csc(Nc2ccccc2Cl)n1)N1CCCC1	aSyn 5UTR act -117.3
O=C(/C=C/c1cccc(Cl)c1)Nc1ccncc1	aSyn 5UTR act -112.0
CCOC(=O)Nc1nc2ccccc2s1	aSyn 5UTR act -125
CCc1ccc(-n2nc3ccc(NC(=O)c4ccc5c(c4)OCO5)cc3n2)cc1	aSyn 5UTR act -66
Cc1c(C(=O)Nc2ccccc2F)cnn1-c1ccccc1	aSyn 5UTR act -163
O=C(N/N=C/c1cc2c(cc1[N+](=O)[O-])OCO2)c1ccccn1	aSyn 5UTR act -81
Cc1nc(Cl)sc1C(=O)Nc1ccccc1	aSyn 5UTR act -66.6
Cn1nc(C(F)(F)F)cc1-c1ccc(S(N)(=O)=O)s1	aSyn 5UTR act -122.8
Cc1cccc(C(=O)N2CCc3cc(-c4nc(NC(=O)CN5CCCC5)sc4C)ccc32)c1	aSyn 5UTR act -71
O=C(Nc1ccc2c(c1)nc1n2CCOC1)c1ccccc1	aSyn 5UTR act -80.4
CCOC(=O)C(C)On1c(-c2ccccc2)nc2ccc([N+](=O)[O-])cc21 (centres undefined)	aSyn 5UTR act -192
CCc1cc2c(=O)n(-c3ccccc3)cnc2s1	aSyn 5UTR act -96
Cc1nnc(NC(=O)c2ccc(S(=O)(=O)C(F)F)cc2)s1	aSyn 5UTR act -78
O=C(CCS(=O)(=O)c1ccccc1)N1CCN(c2ccc(F)cc2)CC1	aSyn 5UTR act -79
O=c1cc(-c2ccccc2)c2ccc(O)cc2o1	none
C=CCN1C(=O)/C(=C2/Sc3ccc(OC)cc3N2C)SC1=Nc1ccc(OC)cc1	aSyn 5UTR act -79
Cc1ccc2cc3cc(C(=O)NC4CC4)oc3nc2c1	aSyn 5UTR act -134
Nc1[nH]nc2c1NN(c1ccc(Cl)cc1Cl)N2	aSyn 5UTR act -140
Cc1ccccc1C1=NC(c2ccc(F)cc2F)ON1 (centres undefined)	aSyn 5UTR act -90.0
Nc1n[nH]c(N)c1N=Nc1ccc(Cl)cc1	aSyn 5UTR act -131
COc1cccc(NC(=O)c2ccc(OC(F)(F)F)cc2)c1	aSyn 5UTR act -153.2
CC/C(C)=N/Nc1nc(-c2cc3cccc(OC)c3oc2=O)cs1	aSyn 5UTR act -108
O=C(Nc1ccc(NC(=O)c2cccs2)cc1)c1cccs1	aSyn 5UTR act -140.8
Cc1ccc(S(=O)(=O)Nc2nc3ccccc3nc2NCc2ccco2)cc1	aSyn 5UTR act -180.4
COC(=O)c1c(-c2ccc(Br)cc2)noc1N	aSyn 5UTR act -65.0
O=C(Nc1cccnc1)c1ccc2ccccc2c1O	aSyn 5UTR act -136.8
CCN(CC)c1ccc(-c2nn3c(-c4ccccc4OC)nnc3s2)cc1	none
O=C(N/N=C\c1cn[nH]c1-c1ccccc1)c1cccnc1	aSyn 5UTR act -67
Cc1cccc(Nc2nn3c(=O)c4ccccc4nc3s2)c1	aSyn 5UTR act -160
COc1ccc(C(=O)Nc2nc(-c3cccs3)cs2)cc1	aSyn 5UTR act -91
O=C(/C=C/c1ccc2c(c1)OCCCO2)c1ccccc1O	aSyn 5UTR act -311
Cc1sc(NC(=O)CN2CCCC2)nc1-c1ccc2c(c1)CCN2C(=O)c1cccc(F)c1	aSyn 5UTR act -69
CCC(=O)Nc1cccc(-c2ccc(N3CCN(C)CC3)nn2)c1	aSyn 5UTR act -73
O=C(O)/C(=C\C(=O)c1ccccc1)Nc1ccccc1	aSyn 5UTR act -91

Screening data from PubChem BioAssay.
